Reference: PubChem BioAssay (NCATS)
Inconclusive results are not listed. Entries that show only a call come without a potency. Activity calls are given as the source filed them. Calls follow the shape of the dose curve; as a rule, active = well fitted inhibition curve with a large enough effect; inconclusive = small, poorly fitted or top-dose-only effect; inactive = flat fitted curve, though single readings scatter.

Legend:
Assay in all cases: qHTS profiling for inhibitors of Plasmodium falciparum proliferation (AID 504749); also: nearly all actives have a fitted effect of over 60% in size
Details in all cases: P. falciparum in erythrocytes, SYBR Green DNA, 72 h; series mostly up to 28.7 µM
[1] = system: CP215
Method in brief: (§1)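 P. falciparum-infected erythrocytes (0.3% parasitemia, 2.5% hematocrit final) were exposed to compounds for 72 h at 37 C in 5% CO2, then lysed with SYBR Green buffer overnight at room temperature; parasite DNA fluorescence was normalized to artemisinin and DMSO controls.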

[2] = system: DIV17
Method in brief: as §1

[3] = system: TAB109
Method in brief: as §1

[4] = system: C2A
Method in brief: as §1

[5] = system: CP185
Method in brief: as §1

[6] = system: CP191
Method in brief: as §1

[7] = system: CP194
Method in brief: as §1

[8] = system: CP201
Method in brief: as §1

[9] = system: CP211
Method in brief: as §1

[10] = system: CP247
Method in brief: as §1

[11] = system: CP250
Method in brief: as §1

[12] = system: CP256
Method in brief: as §1

[13] = system: CP269
Method in brief: as §1

[14] = system: CP291
Method in brief: as §1

[15] = system: CP305
Method in brief: as §1

[16] = system: CP315
Method in brief: as §1

[17] = system: CP325
Method in brief: as §1

[18] = system: CP329
Method in brief: as §1

[19] = system: FAB9
Method in brief: as §1

[20] = system: JCK
Method in brief: as §1
Potency is read from the fitted curve at half-maximal effect.

Compound | Potency [1] | Potency [2] | Potency [3] | Potency [4] | Potency [5] | Potency [6] | Potency [7] | Potency [8] | Potency [9] | Potency [10] | Potency [11] | Potency [12] | Potency [13] | Potency [14] | Potency [15] | Potency [16] | Potency [17] | Potency [18] | Potency [19] | Potency [20]
C[C@H]1C[C@@H]2[C@H]3CCC4=CC(=O)C=C[C@@]4(C)[C@@]3(Cl)[C@@H](O)C[C@]2(C)[C@]1(OC(=O)c1ccco1)C(=O)CCl | 5.1 µM (active) | 7.21 µM (active) | 3.55 µM (active) |  |  |  |  |  |  |  |  |  |  |  |  |  |  |  |  | 
C[C@@H]1C[C@H]2[C@H]3C[C@@H](F)C4=CC(=O)C=C[C@]4(C)[C@@]3(Cl)[C@@H](O)C[C@@]2(C)[C@@H]1C(=O)COC(=O)C(C)(C)C | inactive |  |  | inactive | inactive | inactive | inactive | inactive | inactive | inactive | inactive | inactive | inactive | inactive | inactive | inactive | inactive | inactive | inactive | inactive
COc1cc2nc(N(C)CCCNC(=O)[C@@H]3CCCO3)nc(N)c2cc1OC |  | inactive | inactive | inactive | inactive | inactive | inactive | inactive | inactive | inactive | inactive | inactive | inactive | inactive | inactive | inactive | inactive | inactive | inactive | inactive
CO/N=C(\C(=O)N[C@@H]1C(=O)N2C(C(=O)[O-])=C(C[N+]3(C)CCCC3)CS[C@@H]12)c1csc(N)n1 | inactive | inactive |  | inactive | inactive | inactive | inactive | inactive | inactive | inactive | inactive | inactive | inactive | inactive | inactive | inactive | inactive | inactive | inactive | inactive
N[C@H](COP(=O)(O)O)C(=O)O | inactive | inactive | inactive | inactive | inactive | inactive | inactive | inactive | inactive | inactive | inactive | inactive | inactive | inactive | inactive | inactive | inactive | inactive | inactive | inactive
C=C(NC(=O)C(=C)NC(=O)c1csc(C2=N[C@@H]3c4csc(n4)[C@@H]4NC(=O)c5csc(n5)[C@@H]([C@](C)(O)[C@H](C)O)NC(=O)[C@@H]5CSC(=N5)/C(=C/C)NC(=O)[C@@H]([C@H](C)O)NC(=O)c5csc(n5)[C@]3(CC2)NC(=O)[C@@H](C)NC(=O)C(=C)NC(=O)[C@@H](C)NC(=O)[C@@H]([C@@H](C)CC)N[C@H]2C=Cc3c([C@H](C)O)cc(nc3[C@@H]2O)C(=O)O[C@H]4C)n1)C(N)=O |  |  | 0.398 µM (active) |  |  |  |  |  |  |  |  |  |  |  |  |  |  |  | inactive | inactive
